Assay results: PubChem BioAssay (NCI)
Compounds without any hit were thinned out: in the full panel of roughly 79,000, 15% have a hit. Unmarked numbers belong to inactive results. Active and inactive are the calls of the source. Rule as the data show it: active = growth inhibition above about 70%; inactive = the rest.

Experiment: NCI Yeast Anticancer Drug Screen. Data for the sgs1 mgt1 strain (AID 161);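 also: 0% = growth of cultures given vehicle only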
Conditions: S. cerevisiae sgs1 mgt1 strain, at 50.0 µM, active compounds read high
Method in brief: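 Percent growth inhibition was derived by comparing compound-exposed mutant yeast with vehicle-exposed cultures. The strain carries alterations in DNA damage repair.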

SMILES | growth inhibition
CC/C=C/CC(=O)NCc1ccc(O)c(OC)c1 | -7.95%
c1ccc2cc(N3CCOCC3)ccc2c1 | -7.3%
CCOC(=O)C(c1ccccc1)N(CCCN(CC)CC)c1ccccc1 (stereo not given) | 1.6%
CC(C(O)C(F)(F)F)[N+](C)(C)C (stereo not given) | 1.8%
Cc1ccc(NC(=O)CCCC(=O)C(C#N)c2ccccc2Cl)cc1C (stereo not given) | -5.75%
COc1ccc(/C(Cl)=C(\C=N/O)c2ccc(OC)c(OC)c2)cc1OC | -0.7%
N/C(=N\OC(=O)Nc1ccc(CSc2ccc(Cl)cc2)o1)c1ccccn1 | -14.1%
CCOC(=O)C(C)N1CCCCCC1 (stereo not given) | -17.8%
CC1(C)C=C(C(Br)c2ccc(Cl)cc2)C(=O)c2ccccc21 (stereo not given) | 98.2% (active)
Nc1cccc(OCC(O)CN2CCN(c3ccccc3)CC2)c1 (stereo not given) | 0.1%
CC(=O)C1CCC(C)(O)CC1=O (stereo not given) | -14.5%
COC(SC)(SC)c1cc(-c2c(Cl)cccc2Cl)no1 | -3.1%
CSc1nc(NC2OCC(OC(C)=O)C(OC(C)=O)C2OC(C)=O)c(N=C(C)C(C)=O)c(=O)[nH]1 (stereo not given) | 15.2%
Cc1ccc(N=C(NN(C)C)C(c2ccccc2)c2ccccc2)cc1 | 7.95%
CCN(CC)Cc1cc(Nc2c3ccc([N+](=O)[O-])cc3nc3ccc(OC)cc23)ccc1O | 56%
O=C1C=CC(CCCCCn2ccc(=O)[nH]c2=O)C(=O)N1 (stereo not given) | 14.7%
CC(C)(C)NC(=O)NC(C)(C)C | 7.3%
CCN(C(=O)c1ccc([N+](=O)[O-])cc1)C(c1ccccc1)P(=O)(c1ccccc1)c1ccccc1 (stereo not given) | -15.1%
COC1(C2COc3cc(OCc4ccccc4)ccc3C2=O)C=C2OCOC2=CC1=O (stereo not given) | -6.6%
Cc1nc2c(=O)[nH]c3ccccc3c2o1 | 3.1%

SMILES | growth inhibition
CCOC(=O)C[P+](c1ccc(OC)cc1)(c1ccc(OC)cc1)c1ccc(OC)cc1 | 92.5% (active)
COC(=O)C1(CC(=O)c2cccs2)NC(=S)NC(=O)C1C#N (stereo not given) | -7.5%
COc1ccc(/C(N)=N/OCc2ccc(C#N)cc2)cc1 | -3.2%
C1OC[C@@H]([C@H]2COCO2)O1 | -7%
Nc1cccc(C(O)c2ccccc2)c1 (stereo not given) | 0.1%
Cc1ccc(Cl)c(NC(=O)COc2ccc(Cl)cc2)c1 | 22.3%
COCc1ccc(C(C)(C)CC(C)(C)C)cc1 | -0.1%
O=C1CCCc2cc3c(cc21)CC1(C3)Cc2cc3c(cc2C1)C(=O)CCC3 | -5.8%
CN1CC2=C(NC(=S)NC2c2ccccc2Cl)/C(=C/c2ccccc2Cl)C1 (stereo not given) | 37.6%
N#CNC1=NC(N)C(c2nc3ccccc3[nH]2)=C(CCCC(=O)Nc2cccc([N+](=O)[O-])c2)N1 (stereo not given) | 5.45%
NS(=O)(=O)c1cc(Br)ccc1Br | -0.35%
Cc1nc(N)[nH]c(=O)c1-n1nnc2ccccc2c1=O | 14.1%
CSc1nc(NC2OCC(O)C(O)C2O)cc(=O)n1C (stereo not given) | 7.4%
C/C(N=NC(=S)N1CCCCC1)=C1\C=CC=CN1O | 53.8%
[N-]=[N+]=NC12CC3C4CC5CC3C(C1)C(C5)C4C2 | -6.65%
O=C1OC2C(Cl)CC(Cl)CC2C=C1c1cccc([N+](=O)[O-])c1 (stereo not given) | -16.6%
O=C1c2ccccc2N2OC3(N4CCOCC4)CCCC3C12c1ccccc1 (stereo not given) | 45.3%
CC(C)[C@@]12O[C@@H]1CC13OC1[C@@H](O)CC[C@@]32O (stereo not given in full) | -2.8%
O=C(NNC1=NCCCCN1)Nc1ccc(Cl)cc1 | 26.4%
CCN(CC)c1ccc(NC(C)=O)c(C)c1 | 9.65%
